High-throughput results (PubChem BioAssay)
Shown is part of a subset that was picked to be rich in hits.
IMPase Li inh – cell-permeable IMPase inhibitors with lithium potentiation; Potency, µM (top dose mostly 59.4 µM), hits mostly inhibitors; CHO-M1 cells, IP1 TR-FRET (IP-One), carbachol + lithium; actives 0.35% (n = 210,000); AID 1457;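 note: IP1 builds up when IMPase is blocked and the TR-FRET signal falls; nearly all actives have a fitted effect of over 50% in size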
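CHO cells stably expressing M1 receptor (2000/well, cultured 16–30 h) treated 30 min at 37C with compound plus low lithium. Cytosolic IP1 by TR-FRET (665/620 ratio and 620 channel) after 10 min lysis; AC50 by Hill fit.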
12-hLO inh – blocks human 12-lipoxygenase activity; P18054; purified 12-hLO, xylenol orange hydroperoxide absorbance; Potency, µM (highest dose often 57.1 µM), most hits filed as inhibitors; actives 0.12% (n = 150,000); AID 1452; note: nearly all actives have a fitted effect of over 55% in size
Target sequence (P18054 whole entry, looked up): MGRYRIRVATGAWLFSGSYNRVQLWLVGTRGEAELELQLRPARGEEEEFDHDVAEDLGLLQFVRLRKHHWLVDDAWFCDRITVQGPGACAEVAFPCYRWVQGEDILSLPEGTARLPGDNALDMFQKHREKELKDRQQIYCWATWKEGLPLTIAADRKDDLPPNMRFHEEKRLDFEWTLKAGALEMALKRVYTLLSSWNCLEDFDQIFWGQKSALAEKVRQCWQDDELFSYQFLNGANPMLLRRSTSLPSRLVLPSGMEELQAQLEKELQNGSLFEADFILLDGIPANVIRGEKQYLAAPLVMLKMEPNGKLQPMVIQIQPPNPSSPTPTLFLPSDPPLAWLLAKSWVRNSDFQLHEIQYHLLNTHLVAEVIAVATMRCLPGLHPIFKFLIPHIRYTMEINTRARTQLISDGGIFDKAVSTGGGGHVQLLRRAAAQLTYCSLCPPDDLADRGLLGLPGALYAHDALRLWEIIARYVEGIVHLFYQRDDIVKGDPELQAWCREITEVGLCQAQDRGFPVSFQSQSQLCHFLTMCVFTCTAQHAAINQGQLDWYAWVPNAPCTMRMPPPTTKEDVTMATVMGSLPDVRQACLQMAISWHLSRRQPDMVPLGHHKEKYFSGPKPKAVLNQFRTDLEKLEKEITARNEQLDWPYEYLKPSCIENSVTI
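Xylenol orange chromogenic assay: hydroperoxide from 12hLO oxidises Fe(II), giving red-shifted Fe(III)-XO absorbance. Conditions: 150 nM enzyme, 40 uM arachidonic acid, 25 mM Hepes pH 7.0, 0.01% Triton X-100, 30 min, room temperature.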
PNC assembly inh – blocks assembly of the perinucleolar compartment; PC3M PTB-GFP, PNC prevalence imaging, 16 h; stronger effect = lower value; actives 3.1% (n = 140,000); activity change (PNC), negative = inhibition, % at 10 µM;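 active = readout at or below -70, meaning at least 70% loss of cells showing the perinucleolar compartment, a nuclear body marking cancer cells; inconclusive = readout between -30 and a set limit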
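PC3M cells stably expressing PTB-GFP, 750–1000 cells/well, treated 16 h at 37 °C with compound (23 nl of library stock), in duplicate. After paraformaldehyde fixation and Hoechst stain, imaged at 20x; PNC prevalence scored by image analysis.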
IMPase inh – membrane-permeable compound that blocks inositol monophosphatase; P97697; CHO-M1 cells, IP1 accumulation, HTRF TR-FRET ratio; inhibition (IP1 accumulation), % at 46.1 µM; 120,000 tested, under 10 active; active = well fitted curve in the direction sought with a large enough effect in the signal ratio, not every such curve was filed as active; inconclusive = small, poorly fitted or top-dose-only effect, or a change in a side signal; inactive = no such curve, though single readings can be large or run the other way; the % refers to the signal ratio;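 note: cells stimulated with carbachol in lithium chloride buffer; higher means more IMPase inhibition seen as more IP1 and lower FRET ratio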
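Measured: the HTRF emission ratio (665/620 nm) plus the 620 nm donor channel, each fitted to the Hill equation to give AC50. Cells were CHO-M1 given compounds up to 46 uM and a 30 min carbachol stimulation at 37C.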
15-hLO-2 inh – inhibitors of human 15-lipoxygenase 2 (ALOX15B); O15296; purified 15hLO-2, xylenol orange hydroperoxide absorbance; Potency, µM (highest dose often 57.1 µM), usual class: inhibitors; actives 0.56% (n = 110,000); AID 881; note: nearly all actives have a fitted effect of over 60% in size
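Read-out: hydroperoxide product oxidises ferrous iron, measured as xylenol orange complex via the 573-to-405 nm absorbance ratio after 30 min. Reaction: 50 nM enzyme, 15 min compound preincubation, 45 uM arachidonic acid, 90 min RT, Hepes pH 7.5 with Triton X-100.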
Of the large screens only hits and unclear results are named; the others gave an inactive call. Unless noted, calls come from the whole dose curve; as a rule, active = well fitted curve in the direction sought with a large enough effect; inconclusive = small, poorly fitted or top-dose-only effect, or another doubt; inactive = no such curve, though single readings can be large; an effect the other way counts as inactive or inconclusive.

CCNc1ncc2ncc(=O)n(Cc3ccc(F)cc3)c2n1	none (no result: 12-hLO inh, PNC assembly inh, IMPase inh)
C=CCn1c(CSc2nc3ccccc3s2)nnc1SCC(=O)OCC	none
O=C(CSc1nnc(-c2cccnc2)o1)Oc1ccccc1	none
CCNc1ncc2nc(-c3cccs3)c(=O)n(Cc3cccs3)c2n1	none (no result: 12-hLO inh, PNC assembly inh, IMPase inh)
O=C(c1cccc(F)c1)N1CCC[C@@]2(CCN(Cc3ccccc3)C2)C1	none (no result: PNC assembly inh, IMPase inh)
Cc1cccc(-c2nnc(SCC#N)n2C)c1	none (no result: 12-hLO inh, PNC assembly inh, IMPase inh, 15-hLO-2 inh)
COc1ccc(NS(=O)(=O)c2cccc(C(=O)N/N=C(\C)c3ccncc3)c2)cc1	PNC assembly inh -91 (no result: IMPase inh, 15-hLO-2 inh)
CCCCn1c(=O)c2[nH]c(C34CC5CC(CC3C5)C4)nc2n(CCCO)c1=O	none (no result: PNC assembly inh, IMPase inh)
CCC1=NNc2cccc3c(OC)ccc1c23	15-hLO-2 inh 5µM
COC(=O)C1=C(C)N(CC2CC2)C(=O)N[C@H]1CCc1ccccc1	none (no result: 12-hLO inh, PNC assembly inh, IMPase inh, 15-hLO-2 inh)
CC(C)CNC(=O)c1ccc(NC(=O)c2ccccc2[N+](=O)[O-])cc1	PNC assembly inh -84 (no result: IMPase inh, 15-hLO-2 inh)
N#Cc1c(-n2ncnc2-c2ccc(F)cc2)sc2c1CCCCC2	none (no result: IMPase Li inh, 12-hLO inh, PNC assembly inh, 15-hLO-2 inh)
O=C(C1CCN(S(=O)(=O)c2cccc3cccnc23)CC1)N1CCN(c2ccccc2)CC1	none
CC(C)(C)C(=O)Cn1c(=N)n(Cc2ccccc2Cl)c2ccccc21	none
O=C(NC1CCCC1)c1ccc(Br)o1	PNC assembly inh -85
CCc1ccc(C(=O)Nc2ccc(S(=O)(=O)Nc3nc(C)cc(C)n3)cc2)o1	PNC assembly inh -107
COc1ccccc1-n1cnc2cc(NCc3cccs3)ccc21	PNC assembly inh -81
Oc1cccc(/C=N/c2c(-c3ccco3)nc3ccccn23)c1	IMPase Li inh 13µM, 15-hLO-2 inh inconclusive
CCSCCOC(=O)C1=C(C)NC2=C(C(=O)CCC2)C1c1coc2ccccc2c1=O (stereo not given)	PNC assembly inh inconclusive
CCNC(=S)NNC(=O)c1ccccc1OC(F)F	none
CCOc1cc2[nH]c(=S)n(CCCC(=O)NCc3ccco3)c(=O)c2cc1OCC	IMPase Li inh 14µM
Cc1ccc(N(Cc2ccccc2)Cc2ccccc2)cc1	none (no result: PNC assembly inh, IMPase inh)
Cc1ccc(C(=O)CSc2nnc(-c3ccccc3)o2)cc1	PNC assembly inh -95 (no result: 15-hLO-2 inh)
Cc1ccc(Cn2c(=O)c3c(nc4n3CCN4Cc3ccco3)n(C)c2=O)cc1	PNC assembly inh -100 (no result: 15-hLO-2 inh)
CCOc1ccc(-c2nnn(CC(=O)NCc3ccco3)n2)cc1OCC	PNC assembly inh -100 (no result: 15-hLO-2 inh)
Cc1cc(NC(=O)Nc2ccc(N(C)C)cc2)c2cc(F)cc(F)c2n1	none (no result: PNC assembly inh)
O=C(O)C1CCCN(S(=O)(=O)c2cccs2)C1 (stereo not given)	PNC assembly inh -100 (no result: 15-hLO-2 inh)
COc1ccc2oc(=O)c(-c3nc4ccccc4o3)cc2c1	PNC assembly inh -81 (no result: 15-hLO-2 inh)
Cc1ccc(-n2c(C)cc3c2CC(C)(C)CC3=O)cc1C	PNC assembly inh -85
Cc1cc(-c2nnc3sc(-c4ccc(Cl)cc4Cl)nn23)n[nH]1	IMPase Li inh 10µM
CCOC(=O)c1c(-c2ccc(C)o2)csc1NC(=S)NC(=O)N(C)C	12-hLO inh inconclusive, 15-hLO-2 inh 25µM
Cn1c(=O)c2ccccc2n(Cc2ccccc2F)c1=O	none
C=CCOc1c2ccc(C(=O)NCc3ccccc3OC)cc2nn1C	none
Cc1ccc(Sc2ncnc(N)c2[N+](=O)[O-])cc1	none (no result: 15-hLO-2 inh)
CCCn1c(O)c(C=Nc2ccccc2)sc1=S	none (no result: 12-hLO inh, PNC assembly inh, IMPase inh, 15-hLO-2 inh)
CC1=NN=C(c2ccccc2)C(c2c[nH]c3ccccc23)N1O (stereo not given)	PNC assembly inh -114 (no result: IMPase inh, 15-hLO-2 inh)
O=C(NCC1CCCCC1)c1nnc(C(=O)NCC2CCCCC2)c2c1[nH]c1ccccc12	none (no result: 12-hLO inh, PNC assembly inh, IMPase inh, 15-hLO-2 inh)
CCOC(=O)c1c(N)sc(C(=O)N2CCOCC2)c1C	PNC assembly inh -100.0 (no result: 15-hLO-2 inh)
COc1ccc(CCN2C(=O)C(O)=C(C(=O)c3ccco3)C2c2cccs2)cc1OC (stereo not given)	IMPase Li inh 6.3µM, IMPase inh inconclusive
COc1ccc(-c2cc(-c3ccccc3)c(C#N)c(=S)[nH]2)cc1	none (no result: 12-hLO inh, PNC assembly inh, IMPase inh, 15-hLO-2 inh)
CC1(C)Cc2c(c(N3CCOCC3)nc3snc(Br)c23)CO1	PNC assembly inh -84
Cc1ccc(OCC(=O)Nc2ccccc2Sc2ccccc2)c([N+](=O)[O-])n1	PNC assembly inh -107 (no result: IMPase inh, 15-hLO-2 inh)
S=c1[nH]nc(-c2cccc(Br)c2)o1	IMPase Li inh 10µM, PNC assembly inh inconclusive, IMPase inh inconclusive
CCNc1ncc2nc(-c3cc(F)cc(F)c3)c(=O)n(Cc3cccs3)c2n1	none (no result: PNC assembly inh, IMPase inh)
CCn1cc(SCC(=O)N2CCOCC2)c2ccccc21	PNC assembly inh inconclusive
